# From PubChem BioAssay (Tox21)
# Results filed as inconclusive are left out. A call without a number means that no potency is given here. Active and inactive are the calls of the source. Calls come from the whole dose curve; as a rule, active = well fitted cell-killing curve with a large enough effect in the repeat runs; inconclusive = weak or mixed curves, or effect the other way; inactive = flat fitted curve, though single readings scatter.
# How the values were obtained:
# [1] = cAMP Responsive Elements (CRE) small molecule antagonists, cell-based qHTS assay: qHTS cell viability counter screen (AID 2060913); note: nearly all actives have a fitted effect of over 40% in size
# Outline: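 Steps: cells plated and held 18 hrs at 37 C/5% CO2; compounds and NKH477 (0.25 uM final) added; 3 hrs incubation; reporter substrate read; CellTiter-Glo added to measure cytotoxicity by luminescence.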
# [2] = cAMP Responsive Elements (CRE) small molecule agonists, cell-based qHTS assay: qHTS cell viability counter screen (AID 2060914); note: nearly all actives have a fitted effect of over 50% in size
# Outline: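 Luminescence read-out (CellTiter-Glo, 30 min RT) of ATP-based viability in CRE-bla HEK 293T cells, run in the same wells as the β-lactamase reporter assay after 3 h compound treatment at 37 °C.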
# Potency is the fitted concentration of half-maximal effect.
Compound,Potency [1],Potency [2]
Cc1ccc(CO)cc1,inactive,inactive
C=C(C#N)C(=O)OCC,inactive,inactive
COc1c(Br)cc(Br)c(C)c1Br,inactive,inactive
N#CC1(O)CCCCC1,inactive,inactive
NC=O,inactive,inactive
CC[C@@]1(c2ccccc2)NC(=O)N(C)C1=O,inactive,inactive
CCC/C=C(\C=O)CC,inactive,inactive
CCC(C)=O,inactive,inactive
Cc1cc(-n2nc3ccc(Cl)cc3n2)c(O)c(C(C)(C)C)c1,inactive,inactive
Fc1c(F)c(F)c(Br)c(F)c1F,inactive,inactive
CC(C)c1ccc2c(C(C)C)cc(C(C)C)c(S(=O)(=O)O)c2c1,inactive,inactive
C=C[Si](C)(C)O[Si](C)(C)C=C,inactive,inactive
O=C1OC(c2ccc(O)cc2)(c2ccc(O)cc2)c2ccccc21,inactive,inactive
Cc1ccc2c(n1)Oc1ccc(C(C)C(=O)OCC(=O)N(C)C)cc1C2 (stereo not given),inactive,inactive
CC(C)(C)S,inactive,inactive
CCc1c(Br)c(Br)c(Br)c(Br)c1Br,inactive,inactive
Cc1cc(C)nc(NS(=O)(=O)c2ccc(N)cc2)n1,inactive,inactive
CC(C)(C)c1cc(O)c(C(C)(C)C)cc1O,inactive,inactive
NS(=O)(=O)c1cc2c(cc1Cl)CN(C1CCCCC1)C2=O,inactive,inactive
O=C(NC1CCN(CCc2c[nH]c3ccccc23)CC1)c1ccccc1,inactive,inactive
CCCOc1ccccc1-c1nc2n[nH]nc2c(=O)[nH]1,inactive,inactive
O=C1c2ccccc2C(=O)c2c(O)c(O)cc(O)c21,inactive,inactive

Compound,Potency [1],Potency [2]
Clc1cc(Cl)nc(Cl)n1,inactive,inactive
O=C(Nc1ccc2c(c1)Cc1ccccc1-2)C(F)(F)F,inactive,inactive
COC(=O)C1=C(C)NC(C)=C(C(=O)OC(C)C)C1c1cccc2nonc12 (stereo not given),inactive,inactive
CN(C)c1ccc(C2(c3ccc(N(C)C)cc3)OC(=O)c3cc(N(C)C)ccc32)cc1,inactive,inactive
Oc1ccc2c(c1)CCC2,inactive,inactive
C[N+]12CCC(CC1)C(OC(=O)C(O)(c1ccccc1)c1ccccc1)C2 (stereo not given),inactive,inactive
N[C@@H](Cc1c[nH]c2ccccc12)C(=O)O,inactive,inactive
CN1Cc2c(N)cccc2C(c2ccccc2)C1 (stereo not given),inactive,inactive
CCCCCCCCn1sc(Cl)c(Cl)c1=O,30.6 µM (active),43.3 µM (active)
C/C(=N/NC(=O)c1ccncc1)C(=O)O,inactive,inactive
Cc1cc2nc3c(=O)[nH]c(=O)nc-3n(C[C@H](O)[C@H](O)[C@H](O)CO)c2cc1C,inactive,inactive
Cc1cnc(NS(=O)(=O)c2ccc(N)cc2)nc1,inactive,inactive
Oc1cccc2[nH]ccc12,inactive,inactive
OCCN(CCO)c1nc(N2CCCCC2)c2nc(N(CCO)CCO)nc(N3CCCCC3)c2n1,inactive,inactive
OCCSc1ccccc1,inactive,inactive
Cn1cnc2ncnc(N)c21,inactive,inactive
Cc1ccccc1C(N)=O,inactive,inactive
O=P(O)(OCc1ccccc1)OCc1ccccc1,inactive,inactive
O=Cc1ccccc1O,inactive,inactive
N=c1nc(N2CCCCC2)cc(N)n1O,inactive,inactive
ClC/C=C\CCl,inactive,inactive
CCCC(C)C=O (stereo not given),inactive,inactive

Compound,Potency [1],Potency [2]
CC(C)CCCCCCOC(=O)CCCCC(=O)OCCCCCCC(C)C,inactive,inactive
C1COC(NC(C2CC2)C2CC2)=N1,inactive,inactive
CCN1CC(CCN2CCOCC2)C(c2ccccc2)(c2ccccc2)C1=O (stereo not given),inactive,inactive
Oc1ccc2ccccc2c1,inactive,inactive
O=C1Nc2ccccc2C1(c1ccc(O)cc1)c1ccc(O)cc1,inactive,inactive
CC1=C(/C=C/C(C)=C/C=C/C(C)=C/C(=O)Nc2ccc(O)cc2)C(C)(C)CCC1,inactive,inactive
Cc1cc(C(C)(C)C)cc(C)c1CC1=NCCN1,inactive,inactive
O=C1[C@H]2CCCC[C@H]2C(=O)N1CCCCN1CCN(c2nsc3ccccc23)CC1,inactive,inactive
CCOc1ccc(OCC)c(Cl)c1,inactive,inactive
Cc1ccccc1S(N)(=O)=O,inactive,inactive
C[C@@H](c1ncncc1F)C(O)(Cn1cncn1)c1ccc(F)cc1F (stereo not given in full),inactive,inactive
C=CCOc1nc(OCC=C)nc(OCC=C)n1,inactive,inactive
Oc1ccc(Sc2ccc(O)cc2)cc1,inactive,inactive
COCCOC(=O)C1=C(C)NC(C)=C(C(=O)OC/C=C/c2ccccc2)C1c1cccc([N+](=O)[O-])c1 (stereo not given),inactive,inactive
O=C(c1ccc2c(c1)C(=O)OC2=O)c1ccc2c(c1)C(=O)OC2=O,inactive,inactive
CC(C)c1ccc(C=O)cc1,inactive,inactive
c1ccc2c(c1)-c1cccc3c1c-2cc1ccccc13,inactive,inactive
O=C(O)c1cc(Cl)cc([N+](=O)[O-])c1Cl,inactive,inactive
O=C(c1ccccc1)c1ccc(O)cc1O,inactive,inactive
Nc1ccc(Cl)c(N)c1,inactive,inactive
C[N+](C)(CCOc1ccccc1)Cc1cccs1,inactive,inactive
